# Laboratory results taken from PubChem BioAssay (Tox21).
# The source made the active and inactive calls. Calls come from the whole dose curve; as a rule, active = well fitted inhibition curve with a large enough effect in the repeat runs (not every such curve was filed as active); inconclusive = weak or mixed curves; inactive = flat fitted curve, though single readings scatter. Residues, ends and D or L forms follow the SMILES beside them.
# Biological target: Thyrotropin-releasing hormone receptor (Homo sapiens) (UniProt P34981)
# Sequence (P34981 whole entry, looked up): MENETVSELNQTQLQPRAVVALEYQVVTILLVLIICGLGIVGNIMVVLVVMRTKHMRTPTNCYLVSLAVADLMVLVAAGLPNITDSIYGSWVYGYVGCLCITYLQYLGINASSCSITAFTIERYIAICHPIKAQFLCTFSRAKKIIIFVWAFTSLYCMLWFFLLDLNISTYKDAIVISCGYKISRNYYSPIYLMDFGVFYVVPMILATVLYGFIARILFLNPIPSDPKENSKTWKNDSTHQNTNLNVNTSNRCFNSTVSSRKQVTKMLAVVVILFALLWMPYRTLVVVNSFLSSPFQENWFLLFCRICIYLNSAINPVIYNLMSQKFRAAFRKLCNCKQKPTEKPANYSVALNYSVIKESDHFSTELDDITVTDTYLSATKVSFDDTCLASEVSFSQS
# Assay: qHTS assay to identify small molecule antagonists of the thyrotropin-releasing hormone receptor (TRHR) signaling pathway (AID 1346877)
# Conditions: TRHR-HEK293, TRH-induced calcium fluorescence, antagonist mode; series mostly up to 51.3 µM
# Text: National Center for Advancing Translational Sciences [NCATS]
# NIH Chemical Genomics Center [NCGC]
# U.S. Environmental Protection Agency [EPA]
# National Institutes of Environmental Health Sciences [NIEHS]
# National Toxicology Program [NTP]
# U.S. Food and Drug Administration [FDA]
# Thyrotropin-releasing hormone (TRH) receptor (TRHR) is a G-protein-coupled receptor which binds the tripeptide thyrotropin releasing hormone. TRHR is found in the brain and, when bound by TRH, acts (through phospholipase C) to increase intracellular inositol trisphosphate. It plays a crucial role in the anterior pituitary where it controls the synthesis and secretion of thyroid stimulating hormone and prolactin. The TRHR-Hek293 assay is a cell-based assay, and it has the potential to screen G protein-coupled receptors. A compound/drug can either activate (agonist) or suppress (antagonist) GPCRs that can be monitored by levels of intracellular calcium. In this assay, the Tox21 10K compound library was screened to identify potential TRHR antagonists.
# Tox21 Assay Protocol Summary:
# The TRHR-Hek293 cells were dispensed at 1500cells/4uL/well in 1536-well black-clear bottom plates using a Multidrop dispenser. After the assay plates were incubated at a 37 C/5% CO2 incubator for 18 hours, 4 uL of Dye-Loading Solution was added to each well. The plates were incubated at 37 C for 2 hours. For agonist mode, 23 nL of compounds dissolved in DMSO, positive controls or DMSO only was transferred to the assay plate by a pin tool. The fluorescence intensity in the plates was measured using FDSS 7000EX kinetic plate reader for 3 min at 1 sec intervals. For antagonist mode, 23 nL of compounds dissolved in DMSO, positive controls or DMSO only was transferred to the assay plate by a pin tool. After 5 min incubation at room temperature, 1 uL of TRH was added on the top of the cell/compound mixtures to achieve a final agonist concentration of 1 nM. The fluorescence intensity in the plates was measured using FDSS 7000EX kinetic plate reader for 3 min at 1 sec intervals. Each test compound was measured at 15 concentrations and in triplicates.
row,Compound,outcome
1,COC(=O)[C@H](Cc1ccccc1)NC(=O)[C@@H](N)CC(=O)O (H-Asp-Phe-OMe),inactive
2,CC(=O)OCC(COC(C)=O)OC(C)=O,inactive
3,NC(N)=NC(=O)c1nc(Cl)c(N)nc1N,inactive
4,CCCC(CCC)C(=O)O,inactive
5,NS(=O)(=O)c1cc(C(=O)O)c(NCc2ccco2)cc1Cl,inactive
6,NC(=O)c1cnccn1,inactive
7,Cc1cc(=O)n(-c2ccccc2)n1C,inactive
8,Cc1ccccc1C(OCCN(C)C)c1ccccc1 (stereo not given),inactive
9,Nc1ccn([C@H]2CC[C@@H](CO)O2)c(=O)n1,inactive
10,O=C(O)c1cccnc1,inactive
11,COc1ccc2[nH]cc(CCNC(C)=O)c2c1,inactive
12,NC(=O)c1ccccc1O,inactive
13,CCCCOC(=O)CC(CC(=O)OCCCC)(OC(C)=O)C(=O)OCCCC,inactive
14,O=C(O)c1[nH]n(-c2ccc(S(=O)(=O)O)cc2)c(=O)c1N=Nc1ccc(S(=O)(=O)O)cc1,inactive
15,O=C(O)c1cccc([N+](=O)[O-])c1,inactive
16,CC(O)C(=O)O (stereo not given),inactive
17,O=C(C1CCCCC1)N1CC(=O)N2CCc3ccccc3C2C1 (stereo not given),inactive
18,Cc1cc(=O)[nH]c(=S)[nH]1,inactive
19,Cc1ccc(O)cc1,inactive
20,O=S(=O)(O)c1ccc2cc(O)ccc2c1,inactive

row,Compound,outcome
1,CCCCC1C(=O)N(c2ccccc2)N(c2ccccc2)C1=O,inactive
2,O=C(O)CCC(=O)O,inactive
3,CC(=O)Nc1nnc(S(N)(=O)=O)s1,inactive
4,CC(C)[C@@H]1CC[C@@H](C)C[C@H]1O,inactive
5,O=C1CN(/N=C/c2ccc([N+](=O)[O-])o2)C(=O)N1,inactive
6,O=C(c1ccccc1)C(O)c1ccccc1 (stereo not given),inactive
7,Nc1ccc(S(=O)(=O)c2ccc(N)cc2)cc1,inactive
8,CCCCC(CC)COC(=O)/C=C/c1ccc(OC)cc1 (stereo not given),inactive
9,O=C(O)CCCCC(=O)O,inactive
10,Cc1ccc(S(=O)(=O)NC(=O)NN2CCCCCC2)cc1,inactive
11,CC1(C)[C@@H]2CC[C@@]1(C)C(=O)C2,inactive
12,c1ccc2[nH]ccc2c1,inactive
13,O=C(O)CS,inactive
14,Cc1noc(NS(=O)(=O)c2ccc(N)cc2)c1C,inactive
15,Nc1ccc(O)c(C(=O)O)c1,inactive
16,Oc1ccc(/C=C/c2cc(O)cc(O)c2)cc1,inactive
17,N=C(N)c1ccc(OCCCCCOc2ccc(C(=N)N)cc2)cc1,inactive
18,CC(O)CN(CCN(CC(C)O)CC(C)O)CC(C)O (stereo not given),inactive
19,O=c1cc[nH]c(=S)[nH]1,inactive
20,C/C=C/c1ccc(OC)cc1,inactive
